Measurements reported in the supplement of paper PMC11732987, “Enantioselective OTUD7B fragment discovery through chemoproteomics screening and high-throughput optimisation” (Communications Chemistry, 2025).

Columns and labels:
Experiment in all cases: log2 ratio of Biotin-Ahx-Ub-VS probe labelling (fragment/DMSO); higher = less target engagement (more negative = stronger competition), active = hit call of the paper (q ≤ 0.05, log2 ratio ≤ -1)
Details in all cases: compound concentration: 200 uM; treatment time: 3 h
USP34 = USP34 (UniProt Q70CQ2)
Chain of USP34 (Q70CQ2 whole entry, the tested form may be a part): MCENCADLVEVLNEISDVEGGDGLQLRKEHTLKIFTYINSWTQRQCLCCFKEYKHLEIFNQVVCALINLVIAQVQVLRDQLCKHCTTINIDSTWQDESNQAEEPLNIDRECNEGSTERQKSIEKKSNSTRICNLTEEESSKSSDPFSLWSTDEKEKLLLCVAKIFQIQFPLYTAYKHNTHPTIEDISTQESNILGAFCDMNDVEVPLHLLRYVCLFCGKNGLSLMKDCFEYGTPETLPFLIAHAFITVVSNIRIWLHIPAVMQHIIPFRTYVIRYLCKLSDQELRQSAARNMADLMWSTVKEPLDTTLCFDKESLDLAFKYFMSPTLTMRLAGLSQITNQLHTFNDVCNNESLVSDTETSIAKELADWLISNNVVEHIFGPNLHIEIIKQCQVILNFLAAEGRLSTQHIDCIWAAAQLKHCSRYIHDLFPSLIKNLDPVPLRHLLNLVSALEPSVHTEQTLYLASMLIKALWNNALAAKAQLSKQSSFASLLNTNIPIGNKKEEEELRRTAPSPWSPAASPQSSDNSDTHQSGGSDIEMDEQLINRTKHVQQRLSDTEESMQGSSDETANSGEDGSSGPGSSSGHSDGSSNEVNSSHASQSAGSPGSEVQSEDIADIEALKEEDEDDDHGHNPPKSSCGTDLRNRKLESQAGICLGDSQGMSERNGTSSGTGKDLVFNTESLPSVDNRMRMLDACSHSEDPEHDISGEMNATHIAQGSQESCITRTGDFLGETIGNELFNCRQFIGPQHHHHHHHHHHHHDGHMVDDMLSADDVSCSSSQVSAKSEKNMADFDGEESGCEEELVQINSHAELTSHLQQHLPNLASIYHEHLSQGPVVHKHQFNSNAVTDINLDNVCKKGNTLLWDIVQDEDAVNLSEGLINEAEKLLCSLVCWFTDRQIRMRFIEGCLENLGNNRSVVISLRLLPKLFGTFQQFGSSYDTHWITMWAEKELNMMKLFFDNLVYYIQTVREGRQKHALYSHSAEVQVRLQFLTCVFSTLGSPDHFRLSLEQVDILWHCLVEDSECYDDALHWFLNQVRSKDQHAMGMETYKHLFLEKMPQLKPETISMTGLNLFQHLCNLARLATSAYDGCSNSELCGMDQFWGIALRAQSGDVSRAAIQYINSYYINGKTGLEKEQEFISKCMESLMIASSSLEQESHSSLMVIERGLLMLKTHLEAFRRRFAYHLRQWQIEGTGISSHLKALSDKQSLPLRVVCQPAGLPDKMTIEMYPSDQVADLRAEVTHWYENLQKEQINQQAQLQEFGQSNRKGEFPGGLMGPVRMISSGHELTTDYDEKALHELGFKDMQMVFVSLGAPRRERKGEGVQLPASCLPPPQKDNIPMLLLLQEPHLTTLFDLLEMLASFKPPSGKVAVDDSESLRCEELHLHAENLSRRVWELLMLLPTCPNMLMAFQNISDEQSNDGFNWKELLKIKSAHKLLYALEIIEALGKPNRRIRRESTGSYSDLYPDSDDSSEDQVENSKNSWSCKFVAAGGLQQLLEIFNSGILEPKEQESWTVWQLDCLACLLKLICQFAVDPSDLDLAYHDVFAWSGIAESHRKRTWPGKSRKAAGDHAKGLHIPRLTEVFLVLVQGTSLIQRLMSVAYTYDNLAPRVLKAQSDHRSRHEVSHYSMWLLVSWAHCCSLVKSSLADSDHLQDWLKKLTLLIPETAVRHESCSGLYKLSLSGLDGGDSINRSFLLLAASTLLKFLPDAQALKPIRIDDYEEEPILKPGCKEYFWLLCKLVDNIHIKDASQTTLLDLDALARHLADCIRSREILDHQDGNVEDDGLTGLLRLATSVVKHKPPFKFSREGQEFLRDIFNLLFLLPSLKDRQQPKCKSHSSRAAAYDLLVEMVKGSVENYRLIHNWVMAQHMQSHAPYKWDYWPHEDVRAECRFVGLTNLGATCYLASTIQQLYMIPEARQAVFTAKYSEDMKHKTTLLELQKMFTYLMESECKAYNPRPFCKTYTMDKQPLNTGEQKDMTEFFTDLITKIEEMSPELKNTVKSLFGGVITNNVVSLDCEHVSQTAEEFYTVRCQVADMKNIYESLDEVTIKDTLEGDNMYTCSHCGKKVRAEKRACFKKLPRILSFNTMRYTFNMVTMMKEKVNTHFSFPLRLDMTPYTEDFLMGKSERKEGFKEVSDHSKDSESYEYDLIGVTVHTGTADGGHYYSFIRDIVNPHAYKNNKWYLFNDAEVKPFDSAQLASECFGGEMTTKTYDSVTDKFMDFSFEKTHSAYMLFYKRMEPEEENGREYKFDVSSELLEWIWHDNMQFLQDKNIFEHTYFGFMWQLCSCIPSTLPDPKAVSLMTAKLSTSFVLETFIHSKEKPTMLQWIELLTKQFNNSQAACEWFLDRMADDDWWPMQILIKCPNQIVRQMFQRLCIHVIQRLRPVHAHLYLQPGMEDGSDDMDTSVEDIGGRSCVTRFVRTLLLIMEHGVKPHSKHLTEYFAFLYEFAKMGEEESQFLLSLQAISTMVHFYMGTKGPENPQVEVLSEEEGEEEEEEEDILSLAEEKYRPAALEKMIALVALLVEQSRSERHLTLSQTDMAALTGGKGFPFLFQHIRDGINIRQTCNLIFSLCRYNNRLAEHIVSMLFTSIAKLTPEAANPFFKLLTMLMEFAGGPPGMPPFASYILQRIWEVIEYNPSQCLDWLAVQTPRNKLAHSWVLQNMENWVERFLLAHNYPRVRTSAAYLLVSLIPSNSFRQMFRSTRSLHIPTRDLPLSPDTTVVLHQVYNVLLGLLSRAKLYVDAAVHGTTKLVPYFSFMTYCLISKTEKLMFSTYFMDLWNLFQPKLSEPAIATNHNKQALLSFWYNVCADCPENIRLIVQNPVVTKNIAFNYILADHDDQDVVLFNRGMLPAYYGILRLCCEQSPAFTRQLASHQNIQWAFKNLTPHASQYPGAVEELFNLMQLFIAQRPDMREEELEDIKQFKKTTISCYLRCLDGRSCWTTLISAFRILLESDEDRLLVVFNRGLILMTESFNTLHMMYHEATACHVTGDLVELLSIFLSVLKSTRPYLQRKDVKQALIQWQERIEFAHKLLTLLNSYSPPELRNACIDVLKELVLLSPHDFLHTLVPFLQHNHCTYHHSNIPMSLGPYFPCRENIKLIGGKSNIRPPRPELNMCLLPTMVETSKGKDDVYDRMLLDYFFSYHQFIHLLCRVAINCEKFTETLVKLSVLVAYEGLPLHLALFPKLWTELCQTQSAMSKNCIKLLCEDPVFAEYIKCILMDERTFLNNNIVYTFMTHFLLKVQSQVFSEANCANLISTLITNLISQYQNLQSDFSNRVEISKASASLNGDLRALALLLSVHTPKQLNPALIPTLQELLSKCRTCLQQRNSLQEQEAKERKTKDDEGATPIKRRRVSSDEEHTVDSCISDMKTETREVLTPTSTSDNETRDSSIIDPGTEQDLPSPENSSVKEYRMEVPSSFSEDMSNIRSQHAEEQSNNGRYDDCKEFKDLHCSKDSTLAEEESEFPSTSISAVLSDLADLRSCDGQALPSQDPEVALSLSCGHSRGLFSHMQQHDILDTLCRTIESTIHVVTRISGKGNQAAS
In short: (§1)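 HEK293T lysate (495 µg per sample, in Tris/CHAPS/IGEPAL buffer with protease inhibitors) was exposed in triplicate for 3 h to fragment at 200 µM or to vehicle, then to Biotin-Ahx-Ub-VS at 0.5 µM final for 1 h. Labelled DUBs were enriched on NeutrAvidin, digested with LysC and trypsin, and analysed by diaPASEF LC-MS/MS. Spectronaut label-free quantities were normalised to the global median, and values are average log2 ratios of fragment over vehicle from an unpaired t-test. Only proteins with ≥2 unique peptides were used.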

USP36 = target: T1, USP36 (UniProt Q9P275)
T1 sequence (whole entry): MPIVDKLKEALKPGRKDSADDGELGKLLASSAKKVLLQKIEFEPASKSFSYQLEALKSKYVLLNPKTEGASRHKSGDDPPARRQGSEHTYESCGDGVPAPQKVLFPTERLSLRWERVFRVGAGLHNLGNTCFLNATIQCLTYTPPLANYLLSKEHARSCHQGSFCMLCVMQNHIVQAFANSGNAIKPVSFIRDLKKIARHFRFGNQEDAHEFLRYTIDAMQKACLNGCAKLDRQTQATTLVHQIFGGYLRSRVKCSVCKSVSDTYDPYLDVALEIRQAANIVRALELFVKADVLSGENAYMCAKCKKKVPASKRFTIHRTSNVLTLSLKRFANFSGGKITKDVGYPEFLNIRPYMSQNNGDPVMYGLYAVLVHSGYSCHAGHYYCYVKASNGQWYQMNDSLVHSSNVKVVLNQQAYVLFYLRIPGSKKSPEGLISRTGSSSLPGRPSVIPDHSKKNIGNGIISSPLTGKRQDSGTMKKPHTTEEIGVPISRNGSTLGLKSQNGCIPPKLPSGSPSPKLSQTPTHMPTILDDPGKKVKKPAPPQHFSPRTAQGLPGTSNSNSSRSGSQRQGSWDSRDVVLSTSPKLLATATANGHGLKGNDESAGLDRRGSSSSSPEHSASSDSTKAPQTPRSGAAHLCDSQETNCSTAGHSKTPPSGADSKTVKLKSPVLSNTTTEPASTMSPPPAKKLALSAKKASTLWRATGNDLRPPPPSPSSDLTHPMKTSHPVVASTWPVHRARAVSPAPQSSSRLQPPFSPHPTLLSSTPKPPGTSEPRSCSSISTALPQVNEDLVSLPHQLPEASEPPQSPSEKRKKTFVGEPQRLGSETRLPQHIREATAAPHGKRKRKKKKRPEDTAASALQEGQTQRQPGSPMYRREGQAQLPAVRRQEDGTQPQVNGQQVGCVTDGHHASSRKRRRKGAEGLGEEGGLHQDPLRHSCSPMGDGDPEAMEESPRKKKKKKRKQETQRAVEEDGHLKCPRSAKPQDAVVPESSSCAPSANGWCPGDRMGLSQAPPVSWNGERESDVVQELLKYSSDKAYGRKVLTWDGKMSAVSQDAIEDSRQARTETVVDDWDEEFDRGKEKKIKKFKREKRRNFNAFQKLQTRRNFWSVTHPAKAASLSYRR
In short: as §1

USP38 = target: T2, USP38 (UniProt Q8NB14)
T2 sequence (whole entry): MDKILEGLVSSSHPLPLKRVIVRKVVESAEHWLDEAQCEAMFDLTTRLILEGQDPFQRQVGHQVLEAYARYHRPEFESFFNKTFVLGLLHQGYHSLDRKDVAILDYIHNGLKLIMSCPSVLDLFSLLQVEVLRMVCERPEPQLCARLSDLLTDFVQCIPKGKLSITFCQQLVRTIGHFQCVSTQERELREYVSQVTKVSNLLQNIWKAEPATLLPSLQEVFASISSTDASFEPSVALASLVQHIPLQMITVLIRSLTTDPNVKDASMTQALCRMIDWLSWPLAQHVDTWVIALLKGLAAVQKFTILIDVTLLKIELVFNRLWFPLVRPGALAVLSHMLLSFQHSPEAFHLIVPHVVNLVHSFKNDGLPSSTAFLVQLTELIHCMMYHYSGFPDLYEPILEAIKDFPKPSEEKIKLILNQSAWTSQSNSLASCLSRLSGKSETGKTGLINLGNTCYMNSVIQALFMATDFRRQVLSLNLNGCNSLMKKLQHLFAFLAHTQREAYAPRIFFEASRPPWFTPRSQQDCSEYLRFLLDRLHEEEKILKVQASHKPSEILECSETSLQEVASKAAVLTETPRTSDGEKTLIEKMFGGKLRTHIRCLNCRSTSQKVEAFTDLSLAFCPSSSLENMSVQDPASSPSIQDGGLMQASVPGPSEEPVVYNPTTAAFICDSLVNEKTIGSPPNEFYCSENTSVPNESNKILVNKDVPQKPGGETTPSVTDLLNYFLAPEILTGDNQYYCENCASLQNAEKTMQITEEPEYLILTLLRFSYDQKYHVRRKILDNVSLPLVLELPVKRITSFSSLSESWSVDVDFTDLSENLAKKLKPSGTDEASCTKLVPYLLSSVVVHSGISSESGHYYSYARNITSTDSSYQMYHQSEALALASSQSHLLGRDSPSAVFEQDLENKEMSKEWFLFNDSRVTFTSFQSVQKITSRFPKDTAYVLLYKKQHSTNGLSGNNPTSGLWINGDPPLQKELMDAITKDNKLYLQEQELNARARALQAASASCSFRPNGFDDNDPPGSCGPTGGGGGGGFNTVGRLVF
In short: as §1

USP39 = target: T3, USP39 (UniProt Q53GS9)
T3 sequence (whole entry): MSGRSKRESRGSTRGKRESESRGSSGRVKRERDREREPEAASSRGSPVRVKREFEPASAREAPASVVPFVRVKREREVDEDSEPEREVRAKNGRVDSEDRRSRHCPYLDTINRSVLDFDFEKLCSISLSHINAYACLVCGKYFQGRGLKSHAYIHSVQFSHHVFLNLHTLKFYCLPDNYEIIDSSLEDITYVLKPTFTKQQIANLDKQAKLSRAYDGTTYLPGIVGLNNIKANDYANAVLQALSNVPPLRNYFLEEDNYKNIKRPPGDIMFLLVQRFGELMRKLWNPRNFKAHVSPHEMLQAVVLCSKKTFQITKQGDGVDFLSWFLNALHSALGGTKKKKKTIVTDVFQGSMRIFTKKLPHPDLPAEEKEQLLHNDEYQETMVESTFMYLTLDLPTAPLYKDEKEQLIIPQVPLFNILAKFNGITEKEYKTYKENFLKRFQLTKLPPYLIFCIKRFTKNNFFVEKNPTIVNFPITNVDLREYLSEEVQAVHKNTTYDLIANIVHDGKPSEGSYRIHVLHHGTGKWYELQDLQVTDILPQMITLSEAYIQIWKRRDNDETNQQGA
In short: as §1

USP4 = target: T4, USP4 (UniProt Q13107)
T4 sequence (whole entry): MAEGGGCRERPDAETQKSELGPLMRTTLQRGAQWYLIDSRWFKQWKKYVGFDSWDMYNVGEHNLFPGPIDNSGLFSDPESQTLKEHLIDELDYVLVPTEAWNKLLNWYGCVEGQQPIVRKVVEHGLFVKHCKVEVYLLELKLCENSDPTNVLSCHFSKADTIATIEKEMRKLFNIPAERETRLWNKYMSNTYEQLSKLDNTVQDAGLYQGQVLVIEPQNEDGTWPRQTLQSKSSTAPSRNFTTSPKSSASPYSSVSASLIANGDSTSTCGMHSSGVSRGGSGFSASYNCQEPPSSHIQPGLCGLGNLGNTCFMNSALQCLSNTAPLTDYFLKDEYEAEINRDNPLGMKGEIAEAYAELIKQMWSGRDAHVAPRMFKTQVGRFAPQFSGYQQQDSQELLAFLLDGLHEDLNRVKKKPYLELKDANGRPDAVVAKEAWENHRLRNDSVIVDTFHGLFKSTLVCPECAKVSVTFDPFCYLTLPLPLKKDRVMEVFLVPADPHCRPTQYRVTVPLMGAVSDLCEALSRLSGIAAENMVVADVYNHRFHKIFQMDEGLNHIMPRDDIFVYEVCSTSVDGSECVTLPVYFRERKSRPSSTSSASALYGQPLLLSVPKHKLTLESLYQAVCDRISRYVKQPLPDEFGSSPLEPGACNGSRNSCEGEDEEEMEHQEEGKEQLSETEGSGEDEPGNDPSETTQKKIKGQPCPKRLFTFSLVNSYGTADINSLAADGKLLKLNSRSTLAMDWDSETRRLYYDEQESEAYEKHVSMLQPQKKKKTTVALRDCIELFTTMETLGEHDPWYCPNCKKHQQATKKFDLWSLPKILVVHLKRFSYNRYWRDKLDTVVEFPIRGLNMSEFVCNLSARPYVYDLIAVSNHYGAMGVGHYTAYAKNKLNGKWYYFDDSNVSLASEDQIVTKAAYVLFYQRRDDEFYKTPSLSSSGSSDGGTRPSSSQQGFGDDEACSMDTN
In short: as §1

Measured: log2 ratio of Biotin-Ahx-Ub-VS probe labelling

O=C(CCl)NCc1cccc(F)c1
inactive: USP34 -0.0351 | USP36 -0.312 | USP38 0.0703 | USP39 -0.114 | USP4 -0.0159
